# Records with an inconclusive call do not appear. Activity calls are given as the source filed them. The calls were made as follows, unless noted: active = hit-call score of the fitted dose curve at least 0.9, where 1 is the maximum; inactive = score below 0.9.
# Legend:
# [1] = molecular target: human RAR-related Orphan Receptor beta (RORb), RORB (gene 6096) (UniProt Q92753); experiment: ATG_RORb_TRANS: Attagene TRANS-FACTORIAL HepG2 Assay for human RAR-related Orphan Receptor beta (RORb) (AID 2283010; active = hit-call score of the fitted dose curve at least 0.9, where 1 is the maximum)
# human RAR-related Orphan Receptor beta (RORb), RORB (gene 6096), sequence (Q92753 whole entry, looked up, the tested form may be a part): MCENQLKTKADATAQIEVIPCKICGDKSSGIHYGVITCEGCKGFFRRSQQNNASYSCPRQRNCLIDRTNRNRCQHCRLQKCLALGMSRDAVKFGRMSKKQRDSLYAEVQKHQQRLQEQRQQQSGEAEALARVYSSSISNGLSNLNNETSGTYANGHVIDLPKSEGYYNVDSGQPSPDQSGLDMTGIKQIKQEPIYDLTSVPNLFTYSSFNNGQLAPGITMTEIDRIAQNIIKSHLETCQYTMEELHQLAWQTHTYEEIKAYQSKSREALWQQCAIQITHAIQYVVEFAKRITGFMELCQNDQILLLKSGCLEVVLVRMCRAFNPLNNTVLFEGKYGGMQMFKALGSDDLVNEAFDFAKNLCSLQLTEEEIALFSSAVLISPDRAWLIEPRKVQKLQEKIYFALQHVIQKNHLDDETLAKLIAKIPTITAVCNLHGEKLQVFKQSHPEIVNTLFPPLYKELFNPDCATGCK
# Outline: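 Multiplexed transcription-factor reporter assay: HepG2 cells transiently carrying NR-Gal4/GAL4-UAS constructs, 24 h treatment, mRNA quantified by RT-PCR plus capillary electrophoresis fluorescence; activity scored as induction over DMSO.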
# [2] = molecular target: human RAR-related Orphan Receptor gamma (RORg), RORC (gene 6097) (UniProt P51449); experiment: ATG_RORg_TRANS: Attagene TRANS-FACTORIAL HepG2 Assay for human RAR-related Orphan Receptor gamma (RORg) (AID 2283011; active = hit-call score of the fitted dose curve at least 0.9, where 1 is the maximum)
# human RAR-related Orphan Receptor gamma (RORg), RORC (gene 6097), sequence (P51449 whole entry, looked up, the tested form may be a part): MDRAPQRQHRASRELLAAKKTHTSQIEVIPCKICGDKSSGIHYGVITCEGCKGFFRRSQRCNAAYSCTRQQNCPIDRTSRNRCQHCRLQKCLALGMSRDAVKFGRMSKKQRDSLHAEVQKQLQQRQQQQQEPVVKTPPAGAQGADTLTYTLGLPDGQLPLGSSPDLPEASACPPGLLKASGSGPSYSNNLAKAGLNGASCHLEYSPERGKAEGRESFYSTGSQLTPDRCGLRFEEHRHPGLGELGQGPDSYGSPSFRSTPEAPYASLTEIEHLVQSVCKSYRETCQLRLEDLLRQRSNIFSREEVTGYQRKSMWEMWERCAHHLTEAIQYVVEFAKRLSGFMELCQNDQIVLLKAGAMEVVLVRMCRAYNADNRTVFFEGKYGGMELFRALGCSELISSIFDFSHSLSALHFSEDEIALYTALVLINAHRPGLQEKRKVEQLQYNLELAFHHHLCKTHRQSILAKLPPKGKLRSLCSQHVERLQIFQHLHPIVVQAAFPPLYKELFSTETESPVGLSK
# Outline: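 First, HepG2 liver cells were transfected with GAL4-UAS-driven reporter constructs and the RORg-Gal4 fusion. Next, they were treated with chemical for 24 h. Finally, reporter mRNA was quantified by RT-PCR and capillary electrophoresis, with upward activity fitted against DMSO.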
# [3] = molecular target: Retinoic acid receptor RXR-alpha (Homo sapiens) (UniProt P19793); experiment: ATG_RXRa_TRANS: Attagene TRANS-FACTORIAL HepG2 Assay for human Retinoid X Receptor alpha (RXRa) (AID 2283012; active = hit-call score of the fitted dose curve at least 0.9, where 1 is the maximum)
# Retinoic acid receptor RXR-alpha (Homo sapiens), sequence (P19793 whole entry, looked up, the tested form may be a part): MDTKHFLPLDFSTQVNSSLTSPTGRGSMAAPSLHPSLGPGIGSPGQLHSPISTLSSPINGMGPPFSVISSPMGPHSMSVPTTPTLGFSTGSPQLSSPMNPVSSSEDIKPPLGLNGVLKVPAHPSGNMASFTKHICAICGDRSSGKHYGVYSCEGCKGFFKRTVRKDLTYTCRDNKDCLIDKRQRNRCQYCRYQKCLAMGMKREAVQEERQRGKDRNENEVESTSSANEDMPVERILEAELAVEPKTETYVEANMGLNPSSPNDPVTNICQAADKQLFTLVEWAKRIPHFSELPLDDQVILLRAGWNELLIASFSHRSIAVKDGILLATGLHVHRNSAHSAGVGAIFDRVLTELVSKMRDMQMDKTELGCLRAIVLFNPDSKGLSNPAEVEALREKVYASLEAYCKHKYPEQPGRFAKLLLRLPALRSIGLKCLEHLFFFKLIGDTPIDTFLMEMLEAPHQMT
# Outline: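 Chimeric NR-GAL4 trans-activation in HepG2, 24 h treatment; reporter transcripts quantified by fluorescence on capillary electrophoresis, analysed for upward change from DMSO.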
# [4] = molecular target: human Retinoid X Receptor beta (RXRb), RXRB (gene 6257) (UniProt P28702); experiment: ATG_RXRb_TRANS: Attagene TRANS-FACTORIAL HepG2 Assay for human Retinoid X Receptor beta (RXRb) (AID 2283013; active = hit-call score of the fitted dose curve at least 0.9, where 1 is the maximum)
# human Retinoid X Receptor beta (RXRb), RXRB (gene 6257), sequence (P28702 whole entry, looked up, the tested form may be a part): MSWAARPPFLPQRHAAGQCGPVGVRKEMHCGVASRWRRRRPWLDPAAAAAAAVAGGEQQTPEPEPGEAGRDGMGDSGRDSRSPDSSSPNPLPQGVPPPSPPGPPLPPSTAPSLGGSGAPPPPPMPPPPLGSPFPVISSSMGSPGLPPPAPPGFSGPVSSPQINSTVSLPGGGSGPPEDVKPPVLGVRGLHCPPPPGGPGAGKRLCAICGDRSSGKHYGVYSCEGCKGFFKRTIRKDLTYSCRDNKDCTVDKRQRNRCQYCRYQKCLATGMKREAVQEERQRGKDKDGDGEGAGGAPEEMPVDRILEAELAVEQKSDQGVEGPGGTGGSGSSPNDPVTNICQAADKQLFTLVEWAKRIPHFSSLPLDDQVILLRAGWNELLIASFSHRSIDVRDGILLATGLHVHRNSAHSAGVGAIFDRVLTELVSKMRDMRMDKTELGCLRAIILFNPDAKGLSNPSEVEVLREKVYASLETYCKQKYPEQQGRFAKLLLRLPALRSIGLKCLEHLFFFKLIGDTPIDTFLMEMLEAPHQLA
# Outline: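 After a 24 h incubation with test chemical, transfected HepG2 cells carrying NR-Gal4 fusions and GAL4-UAS reporter transcription units yield RNA whose reporter cDNA is FAM-labelled, HpaI-cut and sized by capillary electrophoresis; increases over DMSO are scored.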
# [5] = molecular target: human Thyroid Receptor alpha (THRa1), THRA (gene 7067) (UniProt P10827); experiment: ATG_THRa1_TRANS: Attagene TRANS-FACTORIAL HepG2 Assay for human Thyroid Receptor alpha (THRa1) (AID 2283014; active = hit-call score of the fitted dose curve at least 0.9, where 1 is the maximum)
# human Thyroid Receptor alpha (THRa1), THRA (gene 7067), sequence (P10827 whole entry, looked up, the tested form may be a part): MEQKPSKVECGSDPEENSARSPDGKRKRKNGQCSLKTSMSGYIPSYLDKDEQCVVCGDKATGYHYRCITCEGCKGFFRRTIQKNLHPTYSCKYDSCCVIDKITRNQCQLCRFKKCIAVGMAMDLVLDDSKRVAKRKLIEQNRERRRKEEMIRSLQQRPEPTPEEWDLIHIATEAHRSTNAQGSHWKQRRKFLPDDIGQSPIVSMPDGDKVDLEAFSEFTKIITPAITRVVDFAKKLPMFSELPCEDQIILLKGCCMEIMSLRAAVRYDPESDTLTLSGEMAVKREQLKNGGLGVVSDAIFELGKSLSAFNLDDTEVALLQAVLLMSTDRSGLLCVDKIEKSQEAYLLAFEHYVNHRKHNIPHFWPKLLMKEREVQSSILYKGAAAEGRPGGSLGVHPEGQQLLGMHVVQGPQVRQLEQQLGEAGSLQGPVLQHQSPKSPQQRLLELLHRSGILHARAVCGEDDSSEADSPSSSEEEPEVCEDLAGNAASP
# Outline: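 Reporter transcript induction, read by capillary electrophoresis of 6-FAM-labelled RT-PCR products, reflects activity of a transfected THRa1-Gal4 fusion in HepG2 liver cells. Cells were dosed for 24 h; activity was fitted in the positive direction against DMSO.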
# [6] = read-out: E-selectin (Homo sapiens) (UniProt P16581); experiment: BSK_3C_Eselectin: BioMAP Diversity Plus: 3C Assay for Eselectin Biomarker Activity (AID 2283015); conditions: primary human endothelial cells (HUVEC); actives raise or lower the signal;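 as to outcome: cell surface E-selectin protein quantified by ELISA 24 h after dosing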
# Outline: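 ELISA read-out of E-selectin on endothelial monolayers after 24 h chemical treatment. Human umbilical vein primary cells served as the system, with DMSO defining baseline activity for bidirectional fitting.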
# [7] = read-out: Interleukin-1 alpha (IL1a), IL1A (gene 3552); experiment: BSK_BE3C_IL1a: BioMAP Diversity Plus: BE3C Assay for Interleukin-1 alpha (IL1a) Biomarker Activity (AID 2283016); conditions: primary human bronchial epithelial cells; actives raise or lower the signal
# Outline: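 Measured in human lung primary bronchial epithelial cells: IL-1a by ELISA at 24 h after dosing, with bidirectional fitting against DMSO.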
# [8] = read-out: Monocyte Chemoattractant Protein-1 (MCP1), CCL2 (gene 6347); experiment: BSK_3C_MCP1: BioMAP Diversity Plus: 3C Assay for Monocyte Chemoattractant Protein-1 (MCP1) Biomarker Activity (AID 2283017); conditions: primary human endothelial cells (HUVEC); actives raise or lower the signal
# Outline: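 ELISA read-out of MCP-1 from human umbilical vein endothelial cell cultures harvested 24 h post-dosing. Gain or loss of signal was fitted relative to DMSO.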
# [9] = read-out: Monocyte Chemoattractant Protein-1 (MCP1), CCL2 (gene 6347); experiment: BSK_4H_MCP1: BioMAP Diversity Plus: 4H Assay for Monocyte Chemoattractant Protein-1 (MCP1) Biomarker Activity (AID 2283018); conditions: primary human endothelial cells (HUVEC); actives raise or lower the signal
# Outline: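 Primary human umbilical vein endothelium is exposed to chemical for 24 h before MCP-1 is assayed by ELISA. Concentration-response fitted bidirectionally relative to DMSO.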
# [10] = read-out: Human Leukocyte Antigen - DR isotype (HLADR), HLA-DRA (gene 3122); experiment: BSK_3C_HLADR: BioMAP Diversity Plus: 3C Assay for Human Leukocyte Antigen - DR isotype (HLADR) Biomarker Activity (AID 2283019); conditions: primary human endothelial cells (HUVEC); actives raise or lower the signal;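 as to outcome: ELISA of cell-surface HLA-DR on HUVEC 24 h after dosing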
# Outline: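 ELISA readout of surface HLA-DR on human umbilical vein endothelium, taken 24 h after chemical treatment. Gain- and loss-of-signal were both fitted relative to DMSO.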
# [11] = read-out: Interleukin-8 (IL8), CXCL8 (gene 3576); experiment: BSK_3C_IL8: BioMAP Diversity Plus: 3C Assay for Interleukin-8 (IL8) Biomarker Activity (AID 2283020); conditions: primary human endothelial cells (HUVEC); actives raise or lower the signal
# Outline: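 Using DMSO-treated wells as the baseline, bidirectional curve fitting was applied to ELISA-measured IL-8 from human umbilical vein endothelial cultures sampled 24 h after compound addition.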
# [12] = read-out: Monokine induced gamma interferon (MIG), CXCL9 (gene 4283); experiment: BSK_3C_MIG: BioMAP Diversity Plus: 3C Assay for Monokine induced gamma interferon (MIG) Biomarker Activity (AID 2283021); conditions: primary human endothelial cells (HUVEC); actives raise or lower the signal
# Outline: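 ELISA-measured MIG in dosed HUVEC 3C cultures at 24 h, analysed by bidirectional fitting with DMSO defining baseline activity.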
# [13] = molecular target: human Vitamin D Receptor (VDR), VDR (gene 7421) (UniProt P11473); experiment: ATG_VDR_TRANS: Attagene TRANS-FACTORIAL HepG2 Assay for human Vitamin D Receptor (VDR) (AID 2283022; active = hit-call score of the fitted dose curve at least 0.9, where 1 is the maximum)
# human Vitamin D Receptor (VDR), VDR (gene 7421), sequence (P11473 whole entry, looked up, the tested form may be a part): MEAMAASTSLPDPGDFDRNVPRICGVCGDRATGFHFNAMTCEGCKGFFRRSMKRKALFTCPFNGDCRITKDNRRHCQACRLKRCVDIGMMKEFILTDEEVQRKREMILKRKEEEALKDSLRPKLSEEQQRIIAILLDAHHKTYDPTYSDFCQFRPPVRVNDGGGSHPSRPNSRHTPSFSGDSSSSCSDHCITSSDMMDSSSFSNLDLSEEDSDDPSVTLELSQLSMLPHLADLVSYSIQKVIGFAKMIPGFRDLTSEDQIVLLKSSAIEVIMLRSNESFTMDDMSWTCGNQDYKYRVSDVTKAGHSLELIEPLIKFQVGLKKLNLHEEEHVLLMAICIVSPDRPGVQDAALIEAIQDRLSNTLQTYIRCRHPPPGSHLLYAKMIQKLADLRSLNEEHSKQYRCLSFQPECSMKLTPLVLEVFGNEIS
# Outline: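 Steps: transfect HepG2 with GAL4-UAS-driven reporter constructs; dose compounds 24 h; isolate RNA, reverse-transcribe, PCR-amplify with 6-FAM-labelled primer extension and HpaI digestion; quantify fragments by capillary electrophoresis relative to DMSO.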
# [14] = BSK_3C_SRB: Viability Assessment in the BioMAP Diversity Plus: 3C Assay (AID 2283023); conditions: primary human endothelial cells (HUVEC);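 also: fitted both ways against DMSO so a hit may be signal rise or drop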
# Outline: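 Absorbance at 560 nm of sulforhodamine B-stained (0.1%) total protein served as a cytotoxicity readout in human umbilical vein endothelial cells, 24 h after chemical treatment. Signal was fitted bidirectionally relative to DMSO.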
# [15] = read-out: Matrix Metallopeptidase 1 (MMP1), MMP1 (gene 4312); experiment: BSK_BE3C_MMP1: BioMAP Diversity Plus: BE3C Assay for Matrix Metallopeptidase 1 (MMP1) Biomarker Activity (AID 2283024); conditions: primary human bronchial epithelial cells; actives raise or lower the signal
# Outline: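 In this multiplexed primary-cell system, human bronchial epithelium received chemicals for 24 h before an ELISA for MMP1. Values reflect bidirectional fits normalised to the DMSO baseline.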
# [16] = BSK_3C_Vis: BioMAP Diversity Plus: 3C Assay for Morphology Visualization (AID 2283025); conditions: primary human endothelial cells (HUVEC);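 also: fitted both ways so gain or loss versus DMSO counts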;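 as to AC50: light microscopy image of cell morphology used as background control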
# Outline: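 Light-microscopy morphology readout, 24 h exposure, human primary umbilical vein endothelium; analysed relative to DMSO with bidirectional fitting.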
# [17] = read-out: Pselectin, SELP (gene 6403); experiment: BSK_4H_Pselectin: BioMAP Diversity Plus: 4H Assay for Pselectin Biomarker Activity (AID 2283026); conditions: primary human endothelial cells (HUVEC); actives raise or lower the signal
# Outline: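 Bidirectional fits against DMSO gave the endpoint. Cells: primary human umbilical vein endothelium, chemical-treated for 24 h before ELISA detection of P-selectin.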
# [18] = BSK_4H_SRB: Viability Assessment in the BioMAP Diversity Plus: 4H Assay (AID 2283027); conditions: primary human endothelial cells (HUVEC);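 also: cells exposed to compound for 24 h before staining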;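 as to AC50: curves fitted both ways versus DMSO so AC50 may be loss or gain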
# Outline: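 Cytotoxicity read-out in primary human endothelial cells: after 24 h compound exposure, cells were TCA-fixed (10%), stained with 0.1% SRB and absorbance taken at 560 nm. Values fitted in both directions relative to DMSO.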
# [19] = BSK_BE3C_SRB: Viability Assessment in the BioMAP Diversity Plus: BE3C Assay (AID 2283028); conditions: primary human bronchial epithelial cells;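 as to AC50: fitted both ways so AC50 may mark signal gain or loss versus DMSO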
# Outline: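 Cells (human bronchial epithelial, primary) are treated with chemicals, and after 24 h the parallel cultures are fixed in 10% TCA. These are then stained with 0.1% SRB and read at 560 nm. Gain or loss of signal is fitted relative to DMSO.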
# [20] = read-out: Thrombomodulin, THBD (gene 7056); experiment: BSK_3C_Thrombomodulin: BioMAP Diversity Plus: 3C Assay for Thrombomodulin Biomarker Activity (AID 2283029); conditions: primary human endothelial cells (HUVEC); actives raise or lower the signal
# Outline: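 In a multiplexed primary-cell system, human umbilical vein endothelium received chemical and was assayed 24 h later for thrombomodulin by ELISA. Parallel cultures were SRB-stained (0.1% SRB after 10% TCA fixation, read at 560 nm) to flag cytotoxicity.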
# E-selectin (Homo sapiens), sequence (P16581 whole entry, looked up): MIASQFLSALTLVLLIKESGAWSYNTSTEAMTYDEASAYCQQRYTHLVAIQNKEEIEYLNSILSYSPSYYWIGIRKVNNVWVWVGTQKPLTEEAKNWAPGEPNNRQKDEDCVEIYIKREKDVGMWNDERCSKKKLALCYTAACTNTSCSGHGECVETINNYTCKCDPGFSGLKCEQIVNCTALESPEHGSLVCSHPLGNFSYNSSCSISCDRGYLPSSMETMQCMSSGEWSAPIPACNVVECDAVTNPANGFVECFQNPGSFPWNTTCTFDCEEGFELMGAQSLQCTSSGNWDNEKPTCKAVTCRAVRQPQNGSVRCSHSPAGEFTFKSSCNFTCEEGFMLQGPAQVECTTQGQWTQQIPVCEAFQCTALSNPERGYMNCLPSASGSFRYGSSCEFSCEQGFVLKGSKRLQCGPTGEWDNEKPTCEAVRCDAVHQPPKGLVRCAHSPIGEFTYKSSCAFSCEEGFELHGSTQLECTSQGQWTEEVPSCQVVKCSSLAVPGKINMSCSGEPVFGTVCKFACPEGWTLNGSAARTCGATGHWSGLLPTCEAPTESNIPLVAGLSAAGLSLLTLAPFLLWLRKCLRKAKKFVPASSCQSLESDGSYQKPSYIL
smiles,measurement,setting,value
COc1ccc(C(c2ccc(OC)cc2)C(Cl)(Cl)Cl)cc1,outcome,[1],inactive
same,outcome,[2],inactive
same,outcome,[3],inactive
same,outcome,[4],inactive
same,outcome,[5],inactive
same,AC50,[6],25.6 µM (active)
same,outcome,[7],inactive
same,AC50,[8],26.4 µM (active)
same,AC50,[9],13.3 µM (active)
same,AC50,[10],25.8 µM (active)
same,AC50,[11],24.9 µM (active)
same,outcome,[12],inactive
same,outcome,[13],inactive
same,AC50,[14],20.1 µM (active)
same,AC50,[15],6.22 µM (active)
same,AC50,[16],15.2 µM (active)
same,AC50,[17],33.4 µM (active)
same,AC50,[18],26.9 µM (active)
same,AC50,[19],19.4 µM (active)
COC(=O)C=C(C)OP(=O)(OC)OC,outcome,[1],inactive
same,outcome,[2],inactive
same,outcome,[3],inactive
same,outcome,[4],inactive
same,outcome,[5],inactive
same,outcome,[6],inactive
same,outcome,[7],inactive
same,outcome,[8],inactive
same,outcome,[9],inactive
same,outcome,[10],inactive
same,outcome,[11],inactive
same,outcome,[12],inactive
same,outcome,[14],inactive
same,outcome,[15],inactive
same,outcome,[16],inactive
same,outcome,[17],inactive
same,outcome,[18],inactive
same,outcome,[19],inactive
same,outcome,[20],inactive
Cc1cc(Cl)ccc1OCC(=O)O,outcome,[1],inactive
same,outcome,[2],inactive
same,outcome,[5],inactive
same,outcome,[6],inactive
same,outcome,[7],inactive
same,outcome,[8],inactive
same,outcome,[9],inactive
same,outcome,[10],inactive
same,outcome,[11],inactive
same,outcome,[12],inactive
same,outcome,[14],inactive
same,outcome,[15],inactive
same,outcome,[16],inactive
same,outcome,[17],inactive
same,outcome,[18],inactive
same,outcome,[19],inactive
CC(C)C1(C)N=C(c2nc3ccccc3cc2C(=O)O)NC1=O (stereo unspecified),outcome,[1],inactive
same,outcome,[2],inactive
same,outcome,[3],inactive
same,outcome,[4],inactive
same,outcome,[5],inactive
same,outcome,[6],inactive
same,outcome,[7],inactive
same,outcome,[8],inactive
same,outcome,[9],inactive
same,outcome,[10],inactive
same,outcome,[11],inactive
same,outcome,[12],inactive
same,outcome,[14],inactive
same,outcome,[15],inactive
same,outcome,[16],inactive
same,outcome,[17],inactive
same,outcome,[18],inactive
same,outcome,[19],inactive
CNC(=O)ON=CC(C)(C)SC,outcome,[1],inactive
same,outcome,[2],inactive
same,outcome,[3],inactive
same,outcome,[6],inactive
same,outcome,[7],inactive
same,outcome,[8],inactive
same,outcome,[9],inactive
same,outcome,[10],inactive
same,outcome,[11],inactive
same,outcome,[12],inactive
same,outcome,[14],inactive
same,outcome,[15],inactive
same,outcome,[16],inactive
same,outcome,[17],inactive
same,outcome,[18],inactive
same,outcome,[19],inactive

# Reference: PubChem BioAssay (EPA / NIEHS)
